# Compound activity: PubChem BioAssay, several laboratories
# AHR activator: human AHR activation; hit rate 2.5% among 320,000; activation, % at 5 µM; AID 2796; AHR-responsive luciferase reporter cells, luminescence; P35869; in the data active means activation above about 47%;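 further: 0% = vehicle wells and 100% = reference agonist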
# FXN GAA850 act: increases GAA850 frataxin promoter reporter activity; HEK293 lucGAA850 FXN promoter luciferase reporter, 24 h; percent of 10 µM SAHA response; activation, % at 6 µM; hit rate 0.56% among 360,000; AID 540364;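 active means activation above the average of all compounds screened plus 3 SD, cutoff fixed separately per campaign, cut at about 7.5% in these data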;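 further: 0% = DMSO wells and 100% = 10 µM SAHA wells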
# DAX1 inh: inhibitors of human orphan nuclear receptor DAX1 (NR0B1); HEK293 Gal4-DAX1 luciferase reporter, luminescence; inhibition, % at 6.75 µM; hit rate 0.99% among 340,000; AID 504766;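 active means inhibition above the mean over all tested compounds plus 3 SD, cut at about 4.2% in these data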;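 further: 0% = DAX1-transfected cells with DMSO and 100% = empty-vector control cells with DMSO; inhibition shows as a rise in luminescence from relieved DAX1 repression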
# Target sequence (P51843 207-470 limits assumed): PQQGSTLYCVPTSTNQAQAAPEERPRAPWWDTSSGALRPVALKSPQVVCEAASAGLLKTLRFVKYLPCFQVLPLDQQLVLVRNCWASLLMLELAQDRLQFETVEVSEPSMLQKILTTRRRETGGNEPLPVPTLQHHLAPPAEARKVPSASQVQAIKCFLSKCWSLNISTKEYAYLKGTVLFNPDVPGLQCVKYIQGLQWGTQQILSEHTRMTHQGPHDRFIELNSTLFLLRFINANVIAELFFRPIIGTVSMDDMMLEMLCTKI
# HSF1 activator: increases HSF-1 driven luciferase reporter signal; NIH3T3-HGL HSF-1 luciferase reporter, MG132, 8 h; 100% = twice DMSO control signal; activation, % at 9 µM; hit rate 1.7% among 300,000;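 active means mean replicate activation of at least 50% with a set share of replicates each reaching 50%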;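 further: 0% = median of the neutral control wells and 100% = twice that signal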
# HSF1 inhib: HSF1 inhibition | NIH3T3-HGL HSE-luciferase, MG132-induced, luminescence 8 h; hits give low values | AID 2098 | activity change, negative = inhibition, % at 7.5 µM (by protocol) | hit rate 0.77% among 300,000;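 active means more than half of replicate wells show activity change below -50%, luminescence cut by over half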;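 further: luciferase reports HSF-1 transcriptional activity via heat shock element; 0% = median of DMSO wells and -100% = zero luminescence signal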
# Starred values were filed as active, the others as inactive; . = no result given. Shown are actives, neighbours in structure and some others; about 5.4% of the full set was active somewhere.
SMILES,AHR activator,FXN GAA850 act,DAX1 inh,HSF1 activator,HSF1 inhib
COc1ccc(C(=O)NCc2nnc(SCC(=O)N3CCc4ccccc43)n2CCc2ccccc2)cc1,2,1,0,80*,31
S=c1[nH]c(-c2ccc(Br)cc2)cn1CCc1ccccc1,16,3,-1,62*,26
COc1ccc(NCc2ccccc2[N+](=O)[O-])cc1OC,3,1,1,24,12
COc1ccc(OC)c(N=C2SCCCN2C(=O)c2ccc(N3C(=O)CCC3=O)cc2)c1,-1,.,.,-76,-68*
N#Cc1ccccc1NC(=O)CSc1n[nH]c(=O)n1C1CC1,24,0,0,.,.
Cc1ccccc1-c1cnc(C(O)c2ccc(Cl)cc2)[nH]1 (centres undefined),.,1,.,.,.
NS(=O)(=O)c1ccc2nc(NC(=O)Nc3ccccc3F)sc2c1,-2,6,1,33,8
O=C(/C=C/Nc1ccc(F)cc1)c1cccs1,23,4,0,65*,32
CC(Oc1ccc(F)cc1Br)c1nc2ccccc2c(=O)[nH]1 (centres undefined),-4,1,-1,65*,25
CCC(=O)C1CCCN(C(=O)c2ccc(OC3CCN(C(=O)CCOC)CC3)cc2)C1 (centres undefined),4,0,1,-8,-9
CC(=C\c1ccccc1)/C=C1/SC(=S)N(CCC(=O)Nc2ccccn2)C1=O,-2,.,.,-93,-91*
O=C(Nc1nnc(CCc2ccccc2)s1)c1cccc(F)c1,3,3,2,23,12
C[C@H](NCc1c[nH]c2ccccc12)c1ccccc1,19,-2,2,-5,-9
CCn1ncc(Br)c1C(=O)Nc1ccc(C(=O)OC(C)C)cc1,-5,2,1,0,0
CN(c1ccc(C(=O)NCCCn2ccnc2)cc1)S(C)(=O)=O,2,0,0,-2,-1
O=C(CCCc1ccccc1)Nc1ccccc1[N+](=O)[O-],0,3,5.0*,18,14
COc1ccc(NC(=O)c2sc3ncn(CC(=O)N4CCCCC4)c(=O)c3c2C)cc1OC,2,-1,0,-12,-1
CC(c1ccccc1)N1CC(C(=O)N2CCN(Cc3ccc(C#N)cc3)CC2)CC1=O (centres undefined),.,-1,1,.,.
O=C(c1ccc(CS(=O)(=O)c2ccc(Br)cc2)o1)N1CCCC1,-3,1,1,4,-2
Cc1ccc(NC(=O)Nc2ccc3c(c2)OCO3)c(Br)c1,20,5,0,9,10
O=C(c1cccn2c(=O)c3cc(Br)ccc3nc12)N1CCN(c2ccccn2)CC1,74*,1,0,.,.
C/C=C/c1ccc(OCC(=O)Nc2ccc(OC)c(OC)c2)c(OC)c1,1,-3,-2,-74,-69*
CN(C)/C=N/c1nc2nccc(-c3cccnc3)n2n1,58*,0,1,-5,-7
CC(=O)c1cc(C)c(OC(=O)c2ccccc2)c(C)c1,.,5,-1,.,.
COc1ccc(/C=C/C(=O)c2ccc(O)cc2)cc1COc1ccc(F)cc1,0,2,-2,83*,59
SMILES,AHR activator,FXN GAA850 act,DAX1 inh,HSF1 activator,HSF1 inhib
COc1ccc(C)cc1S(=O)(=O)N1CCN(C(=O)c2ncoc2-c2cccc(F)c2)CC1,19,2,0,15,-4
Cc1cccc(C)c1OCc1cc(C(=O)N(Cc2nccn2C)C(C)C)no1,1,-2,-1,16,-1
Clc1ccc(-c2nnc3sc(-c4ccc(Br)o4)nn23)cc1,61*,2,0,.,.
Cc1cc(=O)oc2c3c(cc(OCC(=O)N[C@@H](CC(C)C)C(=O)O)c12)OC(C)(C)CC3,1,1,1,-17,-3
COc1ccc(NC(=S)N(CCc2c(C)[nH]c3ccc(C)cc23)Cc2cccs2)cc1,64*,-1,0,39,22
COc1cccc(C(=O)Nc2cccc3cccnc23)c1OC,34,3,4.3*,17,7
O=C(CC1Nc2ccccc2NC1=O)Nc1cc(Cl)cc(Cl)c1 (centres undefined),48*,0,0,12,7
CCOC(=O)c1c(C)[nH]c2cc(Br)c(OC)cc12,51*,4,0,.,.
CN(C(=O)c1ccc(NC(=O)Cc2cccc(NC(=O)C3CCCN(C(=O)CCc4ccccc4)C3)c2)cc1)C1CC1 (centres undefined),.,0,-1,.,.
c1ccc(C2=Nc3ccccc3SC2c2nc3ccccc3[nH]2)cc1 (centres undefined),24,.,.,84*,37
COc1cccc(NC(=O)c2nnn(Cc3ccc(Br)cc3F)c2N)c1,54*,1,0,70*,49
O=C(/C=N/NC(=O)c1ccc(Cl)cc1Cl)c1ccccc1,1,4,1,57*,37
COc1ccccc1NC(=O)c1cc(OC)c(OC)cc1[N+](=O)[O-],8,0,-1,9,4
COc1cc(OC)cc(-c2cc(N)n(S(=O)(=O)c3cccc4nsnc34)n2)c1,55*,2,-2,.,.
O=C(N/N=C\c1ccc(-c2cccc(Cl)c2)o1)C(=O)NC1CCCC1,20,1,7.0*,-8,-3
O=C1/C(=C/c2ccccc2[N+](=O)[O-])COc2ccccc21,14,-10,-5,141*,110
CC(=O)Nc1cc2nn(-c3ccccc3)nc2cc1C,55*,4,-1,39,18
O=C(O)COc1ccc(/C=N/n2c(COc3ccccc3)nc3ccccc3c2=O)cc1,6,1,-1,-1,-1
Cc1ccc(NC2=C(NCCO)C(=O)c3ccccc3C2=O)cc1,65*,5,1,7,2
COc1ccccc1NC(=O)Nc1cc(NC(=O)Nc2ccccc2OC)c(C)nc1C,49*,0,1,-7,1
C=CS(=O)(=O)N(Cc1ccc(Cl)c(Cl)c1)C[C@@H](O)CO,.,-10,-5,.,.
Cc1cc2nncn2c2ccccc12,2,1,2,27,-11
COc1cc(NC(=O)c2ccc(Br)cc2)c(OC)cc1NC(=O)c1ccccc1,63*,1,0,12,2
COc1ccccc1NC(=O)CN1CCN(CC(=O)Nc2ccc(F)cc2F)CC1,.,3,0,69*,24
O=C(Nc1cccnc1)c1ccccc1O,54*,1,0,-8,2
SMILES,AHR activator,FXN GAA850 act,DAX1 inh,HSF1 activator,HSF1 inhib
O=C(Nc1ccc2c(c1)OCO2)c1c[nH]c(=O)n(-c2ccc(F)cc2)c1=O,55*,2,0,-11,4
CCOC(=O)CN(C)Cc1cn[nH]c1-c1ccc2cc(OC)ccc2c1,25,3,-1,18,16
Cc1cc(/C=C(/C#N)c2nc3ccccc3[nH]2)c(C)n1-c1cc(C(=O)O)cc(C(=O)O)c1,.,0,-1,16,5
CC(=O)Nc1ccc2ccccc2c1,3,3,0,18,8
O=C(Nc1ccc2nc(C(F)(F)F)[nH]c2c1)[C@@H]1O[C@H](CO)[C@@H](O)[C@H]1O,.,0,.,.,.
COc1cc(OC)cc(-c2cc(N)n(S(=O)(=O)Cc3ccccc3)n2)c1,63*,1,0,-17,9
